High-throughput results (PubChem)
Sampled rows, rich in hits. Any-hit rate of the full collection: about 21%.
Pf growth 96h: Primary qHTS for delayed death inhibitors of the malarial parasite plastid, 96 hour incubation | P. falciparum luciferase reporter growth, 96 h | Potency, µM (top dose mostly 28.7 µM), for inactives: at the top dose activity change, negative = inhibition, hits mostly inhibitors | 320,000 compounds, 6.9% hits; note: potency is the fitted concentration of half-maximal effect; % is set by controls: 0 for no effect and ±100 for the full control effect
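Luminescence readout: decreased luciferase signal marks inhibited growth of reporter-expressing P. falciparum in infected red cells (2% hematocrit, 0.05% parasitemia final), exposed to compound two generations (96 h, 37 C, 5% CO2).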
Pf growth 48h: Primary qHTS for delayed death inhibitors of the malarial parasite plastid, 48 hour incubation | P. falciparum luciferase growth in erythrocytes, 48 h | Potency, µM (top dose mostly 28.7 µM), for the others: top-dose activity change, negative = inhibition, hits mostly inhibitors | 310,000 compounds, 5.9% hits | AID 504832, 2011; note: potency is the fitted concentration of half-maximal effect; % is set by controls: 0 for no effect and ±100 for the full control effect
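Luciferase-expressing P. falciparum in infected erythrocytes (2% hematocrit, 0.1% parasitemia final) in RPMI 1640/0.5% Albumax were exposed to compound for 48 hours at 37 C, 5% CO2; growth read as luminescence.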
CHX counter: Cycloheximide Counterscreen for Small Molecule Inhibitors of Shiga Toxin; AID 2314, 2010; cell reporter, cycloheximide protein synthesis inhibition counterscreen; max response, %; 300,000 compounds, 12% hits; in the data active = max response mostly above about 13%, no sharp cut-off; inactive = mostly below about 14%; note: read at 38.3 µM for the half of the compounds with a filed dose; 0% is about no effect
Shiga inhibitor: A qHTS for Small Molecule Inhibitors of Shiga Toxin. 290,000 compounds, 9.2% hits. inhibition, % at 38.7 µM. Vero cells, Shiga toxin protein synthesis inhibition reporter; in the data active = inhibition mostly above about 28%, no sharp cut-off; inactive = mostly below about 43%; note: 0% is about no effect
* marks the source's active call; other numbers are inactive results; [ ] = dose if it differs, or a comment. Unless noted, calls come from the whole dose curve; as a rule, active = well fitted inhibition curve with a large enough effect; inconclusive = small, poorly fitted or top-dose-only effect, or another doubt; inactive = no such curve, though single readings can be large or run the other way.

`O=C(Nc1ccccc1)N(C1=NCCCCS1)c1cccc2ccccc12` gave Pf growth 96h 45%, Pf growth 48h 34%, CHX counter 46* and Shiga inhibitor 76.
CCc1cc2c(=O)c(-c3ccc4c(c3)OCCO4)coc2c(CN2CCCCC2C)c1O (stereo unspecified) was read as Pf growth 96h -4%, Pf growth 48h 2.1µM*, CHX counter 22 and Shiga inhibitor 46.
CCN(c1ccccc1)S(=O)(=O)c1ccc2c(c1)CC(C)N2C(=O)C1CC1 (stereo unspecified) was read as Pf growth 96h 4.1µM*, Pf growth 48h inconclusive, CHX counter 5 and Shiga inhibitor 3.
`N#Cc1c(N2C(=O)Nc3ccccc3N2O)sc2c1CCCCCC2` gave Pf growth 96h 9.3µM*, Pf growth 48h -25%, CHX counter -2 and Shiga inhibitor -13.
O=C(/C=C/c1ccccc1)c1ccc(NC2=NCCCS2)cc1 was read as Pf growth 96h -24%, Pf growth 48h 27%, CHX counter 26* and Shiga inhibitor 30*.
Screening O=C(C1=C[C@H](c2ccccc2)C[C@H](OCc2ccc(CO)cc2)O1)N1CCN(Cc2ccccc2)CC1 returned Pf growth 96h inconclusive, Pf growth 48h inconclusive, CHX counter -1 and Shiga inhibitor -4.
Screening COc1ccc(C)cc1-n1nnnc1SCc1nc2ccccc2s1 returned Pf growth 96h 90%, Pf growth 48h 56%, CHX counter 45* and Shiga inhibitor 129*.
`Cc1ccc(OCC(=O)NC2CCS(=O)(=O)C2)c([N+](=O)[O-])n1` (stereo unspecified) gave Pf growth 96h -4% and Pf growth 48h 7%.
For Cn1c(=N)n(CC(=O)c2ccc(Br)s2)c2ccccc21 the results were Pf growth 96h -65%, CHX counter 18 and Shiga inhibitor 2.
`O=C(/C=C/c1ccc(Br)cc1)c1ccc(NC2=NCCCS2)cc1` gave Pf growth 96h inconclusive, Pf growth 48h inconclusive, CHX counter 11 and Shiga inhibitor 7.
O=C1CC(C(F)(F)F)=NN1 was read as Pf growth 96h inconclusive, Pf growth 48h 140%, CHX counter 3 and Shiga inhibitor -4.
COc1ccc(OC)c(C(c2c(O)nc(SC)[nH]c2=O)c2c(O)nc(SC)[nH]c2=O)c1 was read as Pf growth 96h 0%, Pf growth 48h 0%, CHX counter 4 and Shiga inhibitor -14.
Screening Cn1c(SCC(=O)NCc2ccco2)nnc1-c1ccccc1 returned Pf growth 96h 35%, Pf growth 48h 7%, CHX counter 1 and Shiga inhibitor -6.
`O=C(NCCC1=CCCCC1)c1cc(COc2c(F)cccc2F)on1` gave Pf growth 96h -10%, Pf growth 48h 4%, CHX counter 8 and Shiga inhibitor 18.
`O=C(NCc1ccco1)C(c1ccccc1)N(CC1CCCO1)C(=O)Cn1nnc2ccccc21` (stereo unspecified) gave Pf growth 96h 0%, Pf growth 48h inconclusive, CHX counter -1 and Shiga inhibitor -23.
`CCOC(=O)Cc1c(C)c2ccc(N(CC)CC)cc2oc1=O` gave Pf growth 96h -14%, Pf growth 48h 3.7µM*, CHX counter 19* and Shiga inhibitor 100*.
`Cc1ccccc1-n1cc(CNCc2c(C(=O)N(C)C)nc3ccc(Cl)cn23)cn1` gave Pf growth 96h -7%, Pf growth 48h 16%, CHX counter -2 and Shiga inhibitor -1.
`CCOC(=O)c1ccc(NC(=O)CCc2nc(-c3ccccc3)no2)cc1` gave Pf growth 96h 13µM*, Pf growth 48h 0%, CHX counter -6 and Shiga inhibitor -12.
For COc1cc(C(CC(=O)N2CCN(c3ccccc3)CC2)c2c(OC)cc(OC)c3ccc(=O)oc23)cc(OC)c1OC (stereo unspecified) the results were Pf growth 96h 4.7µM*, Pf growth 48h 5.9µM*, CHX counter 1 and Shiga inhibitor -2.
Screening CCn1cc(C(=O)O)c(=O)c2cnc(N3CCN(C(=S)Nc4ccccc4)CC3)nc21 returned Pf growth 96h inconclusive, Pf growth 48h 0.12µM*, CHX counter -2 and Shiga inhibitor 11.
`Cc1cc(NC(=O)CSc2nnc(-c3ccc(S(=O)(=O)N4CCCC4)cc3)n2C)no1` gave Pf growth 96h 12µM*, Pf growth 48h inconclusive, CHX counter -2 and Shiga inhibitor -5.
`COc1ccc(N2CCN(CCNS(=O)(=O)c3ccc(C)cc3)CC2)cc1` gave Pf growth 96h 13%, Pf growth 48h 34%, CHX counter 3 and Shiga inhibitor -15.
Screening O=C(CSc1nnc2ccc(-c3cccnc3)nn12)Nc1ccc(F)cc1 returned Pf growth 96h inconclusive and Pf growth 48h 0%.
For CSCCC(=O)N1CCC(CCC(=O)NC2CC2)CC1 the results were Pf growth 96h 37%, Pf growth 48h -3%, CHX counter 4 and Shiga inhibitor -11.
Screening CCOc1ccc(S(=O)(=O)NCC(=O)NC2CCCCC2)cc1 returned Pf growth 96h inconclusive and Pf growth 48h -25%.
Screening Cc1nn(-c2ccccc2)c(C)c1C(=O)NCCc1ccc(Cl)cc1 returned Pf growth 96h -15%, Pf growth 48h 4%, CHX counter -2 and Shiga inhibitor -17.
Cc1ccc(Nc2nc3nonc3[nH]c2=O)cc1Cl was read as Pf growth 96h 0%, Pf growth 48h inconclusive, CHX counter 6 and Shiga inhibitor 84.
`Cc1ccc(C(=O)Nc2nnc(-c3ccc(C(C)(C)C)cc3)s2)cc1` gave Pf growth 96h 116%, Pf growth 48h 46%, CHX counter 25 and Shiga inhibitor 36*.
For CC(=O)N/C(=C\c1cccc([N+](=O)[O-])c1)C(=O)NC1CCCCC1 the results were Pf growth 96h -14%, Pf growth 48h 9%, CHX counter 49* and Shiga inhibitor 61*.
Screening CCc1ccc(S(=O)(=O)NCCc2cn3cccc(C)c3n2)s1 returned Pf growth 96h 0%, Pf growth 48h -11%, CHX counter -6 and Shiga inhibitor -9.
CC(=O)N1CCc2cc(S(=O)(=O)CCC(=O)N3CCN(c4ccccn4)CC3)ccc21 was read as Pf growth 96h -24%, Pf growth 48h inconclusive, CHX counter 3 and Shiga inhibitor -5.
Nc1ccc2ccc3cccc[n+]3c2c1 was read as Pf growth 96h inconclusive, Pf growth 48h 0.41µM* and CHX counter -2.
COc1ccc(C)cc1NC(=O)c1nn(-c2ccccc2)cc1OC was read as Pf growth 96h 2.9µM*, Pf growth 48h -72%, CHX counter 1 and Shiga inhibitor 12.
Clc1ccc(C(Cn2ccnc2)OCc2csc3c(Cl)cccc23)c(Cl)c1 (stereo unspecified) was read as Pf growth 96h 2.6µM* and Pf growth 48h 1µM*.
CCc1ccc2[nH]c(C(=O)Nc3ccc(Br)c(C)n3)cc2c1 was read as Pf growth 96h 121%, Pf growth 48h 123%, CHX counter 32* and Shiga inhibitor 137*.
